Results on 40 compounds are retold here after PubChem BioAssay (EPA / NIEHS).

Structures are written as SMILES. Records with an inconclusive call do not appear. Activity calls are given as the source filed them. How the source made its calls: active means hit-call score of the fitted dose curve at least 0.9, where 1 is the maximum; inconclusive means response in the unintended direction; inactive means score below 0.9.

The assay is described as follows: Tanguay_ZF_120hpf_SNOU_legacy: (Legacy) Oregon State University Tanguay Lab 120 Hour Post-fertilization zebrafish Assay for Snout Malformation (AID 2283637). The protocol: Tanguay_ZF_120hpf_legacy is a whole embryo, multiplexed endpoint assay using zebrafish larvae exposed for 120 hours post fertilization on a 96-well plate.Tanguay_ZF_120hpf_SNOU_legacy is one of one assay component(s) measured or calculated from the Tanguay_ZF_120hpf_legacy assay. It is designed to make measurements of zebrafish development as detected with brightfield microscopy of developing zebrafish embryos.Data from the assay component Tanguay_ZF_120hpf_SNOU_legacy was analyzed into 1 assay endpoints. This assay endpoint, Tanguay_ZF_120hpf_SNOU_legacy, was analyzed in the positive analysis fitting direction relative to DMSO as the negative control and baseline of activity. Using a type of morphology reporter, gain-of-signal activity can be used to understand changes in developmentals as they relate to the whole embryo. To generalize the intended target to other relatable targets, this assay endpoint is annotated to the zebrafish development intended target family, where the subfamily is embryonic snout morphogenesis.
Zebrafish husbandry: Tropical 5D wild-type adult zebrafish were housed in at an approximate density of 1000 per 100 gallon tank at the Sinnhuber Aquatic Research Laboratory, Oregon State University, Corvallis, OR. Each tank was kept at standard laboratory conditions of 28C on a 14-h light/10-h dark photoperiod in fish water consisting of reverse osmosis water supplemented with a commercially available salt (Instant Ocean). Spawning funnels were placed into the tanks the night prior, and embryos were collected and staged. To increase bioavailability, the chorion was enzymatically removed using pronase (63.6mg/ml, >/= 3.5U/mg, Sigma-Aldrich: P5147) at 4 hours post fertilization (hpf) using a custom automated dechorionator.Chemical exposures: Six hpf dechorionated embryos were placed 1 embryo per well in a 96-well plate prefilled with 90 ul of EM using automated embryo placement systems (AEPS). Ten microliters of each row of dilution plate 2 was added to 2 exposure plates. The final DMSO concentration used was 0.64% (vol/vol). Thirty-two embryos were also exposed to 5uM trimethyltin chloride (positive control). Plates were sealed to prevent evaporation and foil covered to reduce light exposure and kept in a 28C incubator. Embryos were statically exposed until 120 hpf. At 24 hpf, embryos were assessed for photomotor response using a custom photomotor response analysis tool (PRAT) and for developmental toxicity endpoints (MO24: mortality at 24 hpf, DP: developmental progression, SM: spontaneous movement, and NC: notochord distortion). At 120 hpf, locomotor activity was measured using Viewpoint Zebralab and assessed for 18 endpoints. Zebrafish acquisition and analysis program (ZAAP), a custom program designed to inventory, acquire, and manage zebrafish data, was used to collect developmental endpoints as either present or absent (i.e., binary responses were recorded). If mortality occurred for an embryo (at either 24 or 120 hpf), the non-mortality endpoints were not measured.
As to `CCCCCCCCCCCCc1ccccc1S(=O)(=O)O`, the result was inactive. Still for that read-out and setting: for `CCCCCCCCOC(=O)CCCCCCCCC(=O)OCCCCCCCC` the value was “inactive”; for `CC(=O)NC1(c2cccc(F)c2)CCN(CC[C@@]2(c3ccc(Cl)c(Cl)c3)CN(c3ccccc3)C(=O)CO2)CC1`, “inactive”. Consider `CCc1ccc(CCOc2ccc(CC3SC(=O)NC3=O)cc2)nc1` (stereo not given), for which the compound was called inactive. For orientation: AC50 means the midpoint of the concentration-response curve, whichever way the signal moves. As to `Cc1cc(CCN2CCN(c3nsc4ccccc34)CC2)cc2c1NC(=O)CC2(C)C`, the concentration at half-maximal activity (AC50) was 3.18 µM (active). For the compound `CN1CCN(c2ccccc2/C=C2\SCCN(c3ccc(Cl)c(Cl)c3)C2=O)CC1`, the call was inactive. Same read-out and setting: then `CC(O)CO` (stereo not given), with “inactive”. Regarding `CCCOC(=O)c1ccc(O)cc1`, the half-maximal activity concentration (AC50) was 39.3 µM (active). On to `OCCC(F)(F)C(F)(F)C(F)(F)C(F)(F)C(F)(F)C(F)(F)C(F)(F)C(F)(F)F`, for which the result was inactive. Take `Cc1oc(-c2ccccc2)nc1CCOc1ccc(C[C@H](Nc2ccccc2C(=O)c2ccccc2)C(=O)O)cc1`: the result was inactive. For the compound `CC(C)CCCCCCOC(=O)CCCCC(=O)OCCCCCCC(C)C`, the compound was called inactive. As for `OC1CCC(C2CCCCC2)CC1` (stereo not given), the call was inactive. As to `CCc1nn(C2CCCCC2)c2cc(C3(C#N)CCC(C(=O)O)CC3)ccc12` (stereo not given), the half-maximal activity concentration (AC50) was 0.344 µM (active). Regarding `COC(=O)CCCCC(=O)OC`, the result was inactive. Consider `CCCCCCCCCCCCCCCS(=O)(=O)Oc1ccccc1`, for which the result was inactive. For `Oc1cc2ccccc2c2ccccc12`, the half-maximal activity concentration (AC50) is 14.3 µM (active). `CCCCC(CC)COC(=O)CCCCC(=O)OCC(CC)CCCC` (stereo not given): the call was inactive. With `c1ccc2cc3c(ccc4ccccc43)cc2c1`, the AC50 was 46.5 µM (active). Regarding `CC1=C(/C=C/C(C)=C/C=C/C(C)=C/C(=O)O)C(C)(C)CCC1`, the concentration at half-maximal activity (AC50) was 0.183 µM (active). On to `Oc1cccc(O)c1`, for which the call was inactive. Take `CC[C@H](c1ccc(O)cc1)[C@@H](CC)c1ccc(O)cc1`: the outcome was inactive. Take `COc1ccc([N+](=O)[O-])cc1N`: the compound was classed as inactive.

With `CCC(C)(C)C1CCC(O)CC1` (stereo not given), the compound was classed as inactive. In the case of `Nc1cccc2c(N)cccc12`, the compound was called inactive. Regarding `O=C(O)c1ccccc1C(c1ccc(O)cc1)c1ccc(O)cc1`, the compound was classed as inactive. Still for that read-out and setting: then `NC(=O)N1C(=O)C(C(=O)c2cc(Cl)cs2)c2cc(F)c(Cl)cc21` (stereo not given), with “inactive”.

`N#C[C@@H]1CC(F)(F)CN1C(=O)CNC1CC2CCC(C1)N2c1ncccn1` (stereo not given in full): the call was inactive. On the same count and under the same terms, then `CCCCCCCC(=O)O`, with “inactive”. Still for that read-out and setting: then `CC[C@H](C)[C@@H](C(=O)O)n1sc2ccccc2c1=O`, with “inactive”; and `NC(=O)N(O)[C@@H]1C=C[C@H](Oc2cccc(Oc3ccc(F)cc3)c2)C1`, with “inactive”; and `C=C(C)C(=O)OCCC(F)(F)C(F)(F)C(F)(F)C(F)(F)C(F)(F)C(F)(F)F`, with “inactive”. On the same count and under the same terms, then `CCCCCCC(=O)O`, with “inactive”; and `CCOC(=O)CC(O)(CC(=O)OCC)C(=O)OCC`, with “inactive”. On to `CC#C[C@]1(O)CC[C@H]2[C@@H]3CCC4=CC(=O)CCC4=C3[C@@H](c3ccc(N(C)C)cc3)C[C@@]21C`, for which the outcome was inactive.

Regarding `O=C(O)Cc1cc(I)c(Oc2cc(I)c(O)c(I)c2)c(I)c1`, the AC50 was 0.00601 µM (active). In the case of `CCCCCCCCCCCCN1CCCC1=O`, the compound was called inactive. On the same count and under the same terms, for `CC(C)(C)c1ccc(O)c(C(C)(C)C)c1` the value was “inactive”; for `ClC1=C(Cl)C(Cl)(Cl)C(Cl)=C1Cl`, “inactive”; for `O=c1c(-c2ccc(O)cc2)coc2cc(O)ccc12`, “inactive”.

Take `O=C(OCCOCCOC(=O)c1ccccc1)c1ccccc1`: the compound was called inactive.
